# ChEMBL document CHEMBL1157539, “Thousands of chemical starting points for antimalarial lead identification” (Nature, 2010)
# Legend:
# Format in all cases: functional
# [1] = tested on: Plasmodium falciparum; assay: GSK_TCMDC: Inhibition of Plasmodium falciparum 3D7 in whole red blood cells, using parasite LDH activity as an index of growth. Test compounds present at 2uM
# [2] = tested on: Plasmodium falciparum; assay: GSK_TCMDC: Inhibition of Plasmodium falciparum Dd2 in whole red blood cells, using parasite LDH activity as an index of growth. Test compounds present at 2uM
# [3] = tested on: HepG2; assay: GSK_TCMDC: Percent inhibition of human HepG2 cell line. Test compounds present at 10uM.
Compound,Inhibition [1] [%],Inhibition [2] [%],Inhibition [3] [%]
COc1cccc(CN2CCCC(OC(c3ccc(F)cc3)c3ccc(F)cc3)C2)c1O (stereo not drawn),95,95,8
C=C[C@]1(C)C[C@@H](OC(=O)c2n[nH]c3ccccc3c2=O)[C@]2(C)[C@H](C)CC[C@]3(CCC(=O)[C@H]32)[C@@H](C)[C@@H]1O,96,84,0
Br.CC1(C)NC(N)=NC(=N)N1OCCCO,96,0,27
Cc1ccc(NC(=O)c2ccnc(N3CCN(c4ccncc4)CC3)c2)cc1F.O=C(O)C(F)(F)F,94,12,43
Cc1ccc(S(=O)(=O)n2nccc2-c2c(-c3ccc(Cl)cc3)noc2C)cc1,97,97,0
COc1c(C2=CCN(CCCCNC(=O)c3ccc(-c4ccc(C#N)cc4)cc3)CC2)ccc2c1CCCC2,94,82,44
Cc1cc(=O)[nH]c(-n2nc(C)cc2NC(=O)C2(c3ccc(Cl)cc3)CCCC2)n1,96,97,30
CC(CCc1ccc(OCc2ccccc2)cc1)NCC(O)c1ccccc1 (stereo not drawn),86,72,9
CC1(C)CCC(C)(C)c2c1ccc(C1CCN(CCCCNC(=O)c3ccc(-c4ccc(C#N)cc4)cc3)CC1)c2O,100,85,81
CC(NC(=O)c1cc(-c2ccccc2)nc2c1cnn2C(C)C)C1CC1 (stereo not drawn),100,88,35
O=C(Cn1c(CCc2cccc(F)c2F)cc(=O)c2ccccc21)N(Cc1ccc(-c2ccc(C(F)(F)F)cc2)cc1)C1CCN(CCO)CC1.O=C(O)C(O)C(O)C(=O)O,91,84,82
CCN(CCCN1CCCCC1)c1cc(C)nc(Nc2cccc(C(F)(F)F)c2C)n1.O=C(O)C(F)(F)F,99,37,57
O=[N+]([O-])c1cccc(C(Nc2ccccn2)c2ccc3cccnc3c2O)c1 (stereo not drawn),86,29,53
Cn1c(-c2ccccc2)cc2c3c(=O)cc(C(F)(F)F)[nH]c3ccc21,95,49,21
OC(c1nnc(S)n1-c1ccccc1)C(O)c1nnc(S)n1-c1ccccc1 (stereo not drawn),92,89,18
O=C(NC1CCN(Cc2cccc(C(F)(F)F)c2)CC1)c1ccc(-c2cccc(C(F)(F)F)c2)s1.O=C(O)C(F)(F)F,94,54,36
O=C(Nc1ccccc1)N(Cc1cccc(-c2cccc(CNCCc3ccccc3)c2)c1)C1CCN(Cc2ccccc2)CC1.O=C(O)C(F)(F)F,100,87,100
O=C(O)C(F)(F)F.Oc1ccc(CCNc2nc(NCCCOc3cc(CN4CCCCC4)ccc3F)nc(N3CCNCC3)n2)cc1,100,0,30
N#Cc1cccc(NC(=O)NC2CCN(CCCCCNC(=O)/C=C/c3ccc(Cl)c(Cl)c3)CC2)c1,100,7,31
N#Cc1cc(C(=O)Nc2ccccc2)c(N)nc1SCC(=O)NC(c1ccccc1)c1cccs1 (stereo not drawn),98,100,34
CC(=O)Oc1cc(OCc2ccccc2)c(OC(C)=O)c(OCc2ccccc2)c1,94,78,11

Compound,Inhibition [1] [%],Inhibition [2] [%],Inhibition [3] [%]
CC(C)(C)c1nn(-c2ccccc2)c2[nH]c(=O)c(CNCc3ccccc3)cc12,90,91,5
Cc1noc(C)c1-c1cccc(CNCc2ccc(-c3ccc(-c4nc5cc(F)ccc5[nH]4)s3)cc2)c1.O=C(O)C(F)(F)F,100,93,45
CC(C)c1ccc(NC(=O)c2ccc(C(=O)NC3CCN(Cc4ccsc4)C3)cc2)cc1.O=C(O)C(F)(F)F (stereo not drawn),82,28,17
CC(=O)Nc1ccc2[nH]cc(C3CCN(CC4CCC(NC(=O)/C=C/c5ccc(Cl)c(Cl)c5)CC4)CC3)c2n1 (stereo not drawn),100,79,17
CCC(C)NC(=O)Cn1c2ncccc2c(=O)n1-c1ccc(C)cc1 (stereo not drawn),95,63,4
NS(=O)(=O)c1ccc(CNc2ccc3ncc(-c4ccc(Cl)cc4)n3n2)cc1,96,99,26
Cc1cccc2nc(-c3cccc(-c4ccc(NC(=O)C(C)CN5CCN(C)CC5)cc4)c3)[nH]c12 (stereo not drawn),99,100,7
CCCc1ccc(N2C(N)=NC(N)=NC2(C)C)cc1.Cl,94,0,59
COc1cc2nc(N3CCN(C(=O)c4ccc(N(C(=O)OC(C)(C)C)C(=O)OC(C)(C)C)cc4)CC3)nc(N)c2cc1OC,96,19,12
CC(Cc1ccc(C(=O)OC(c2ccccc2)c2ccccc2)cc1)NCC(O)c1ccccc1.Cl (stereo not drawn),100,98,83
COc1ccc(CCNC(=O)c2cc3c(=O)n4cccc(C)c4nc3n(C)c2=N)cc1,99,99,22
CC(C)c1ccc(N(CC(=O)N/N=C/c2ccc(C(F)(F)F)cc2)S(=O)(=O)c2ccc(C(F)(F)F)cc2)cc1,91,44,2
CC(C)Cn1cc(C2CCN(CCN3CCC(CNC(=O)c4ccc(NC(=O)c5cc(Cl)cc(Cl)c5)cc4)CC3)CC2)c2ccccc21,91,96,53
C(=Cc1ccccc1)C=NN=c1cc[nH]c2ccccc12,100,100,24
CCCCOc1cc(C)nc2ccc(NC(=O)COCC(=O)Nc3ccc4nc(C)cc(OCCCC)c4c3)cc12,90,28,0
CCOC(=O)C(NC(=O)Cc1ccccc1)C(C)C (stereo not drawn),96,98,39
CC(C)(C)c1cc(C(=O)Nc2cccnc2)cc(C(=O)Nc2cccnc2)c1,95,35,0
CCc1c(CCNCCCC(C)CCNCCc2ccc(OC)c(OC)c2CC)ccc(OC)c1OC.Cl (stereo not drawn),100,27,99
COc1ccc(CCNCC(O)c2cccc(Br)c2)c(Cl)c1OC.Cl (stereo not drawn),87,70,18
Cc1cc2c(NC(=O)NC3CCN(Cc4ccc(Cl)c(Cl)c4)CC3)cccc2cn1.Cl,100,41,11
Nc1cc(-c2ccc3ccccc3c2)nc2ccccc12,99,52,19

Compound,Inhibition [1] [%],Inhibition [2] [%],Inhibition [3] [%]
O=C(O)C(F)(F)F.O=C1OC(c2ccccc2)(c2ccccc2)CN1CC1CCN(Cc2ccc(O)c(Cl)c2)CC1,98,90,26
COCCCn1c(=N)c(C(=O)NCCc2ccc(OC)cc2)cc2c(=O)n3cccc(C)c3nc21,95,33,18
CN(C)C(=O)CN1CCN(c2ncnc(N3CCc4c([nH]c5ccccc45)[C@@H]3c3ccc4c(c3)CCO4)n2)CC1,99,98,12
Cc1ccc(Nc2ccnc(Nc3ccc4c(c3)CS(=O)(=O)C4)n2)cc1O.Cl,100,76,82
Br.Oc1ccccc1CCNCC1CCc2ccccc2C1 (stereo not drawn),98,98,37
CN(C)CCCOc1cccc(NC(=O)Nc2ccc(Cl)c(Cl)c2)c1.O=C(O)C(F)(F)F,90,8,6
CCc1c(CCNC/C=C/C=C/CNCCc2ccc(OC)c(OC)c2CC)ccc(OC)c1OC.Cl,100,99,75
CC(C)c1cccc(OCC2CCN(c3ncc(C(=O)NC4CC4)cc3Cl)CC2)c1,94,95,9
CCCCN(CCCC)C(=O)CC(O)c1cc2c(Cl)cc(Cl)cc2c2cc(C(F)(F)F)ccc12 (stereo not drawn),92,68,0
COc1ccc(C2CC(=O)C3=C(C2)NC(C)=C(C(=O)OC(C)C)C3c2cccc(O)c2)cc1OC (stereo not drawn),100,85,0
Cl.NCCCOc1cnc(-c2ccccc2)c2nc(-c3nonc3N)n(CCc3ccccc3)c12,93,86,56
COc1ccc2nccc([C@@H](O)CN3CCC(NC(=O)CCC(=O)c4cc(C(C)(C)C)ccc4OC)CC3)c2c1,94,51,26
O=C(NC1CCN(Cc2ccccc2O)C1)c1ccc(-c2ccccc2)cc1.O=C(O)C(F)(F)F (stereo not drawn),99,25,0
Cc1nnsc1C(=O)Nc1cccc(-c2ccc(-c3nc4cc(C(F)(F)F)ccc4[nH]3)cc2)c1,99,97,62
Cc1ccccc1C1CCN(C2CCC(NC(=O)c3ccc(-c4ccccn4)s3)CC2)CC1 (stereo not drawn),87,17,32
Cc1cc(NCCC(=O)Nc2ccccc2)nc(NCCc2ccc(F)cc2)n1.O=C(O)C(F)(F)F,100,43,26
CC(=O)Nc1ccc(CN2CCC(NC(=O)c3ccc(-c4cccc(Cl)c4)s3)CC2)cc1.O=C(O)C(F)(F)F,97,59,34
Cc1cc(CNCCCCCCNCc2cccc([N+](=O)[O-])c2)ccc1O,90,0,13
O=C(NCc1ccc(F)cc1)Nc1cccc(-c2ccc(-c3nc4cc(F)ccc4[nH]3)cc2)c1,100,96,7
